pPAFAH FP inh: pPAFAH enzyme inhibitors, primary screen, biochemical, fluorescence polarization, human; recombinant pPAFAH, FP-rhodamine probe fluorescence polarization; inhibition, % at 3.39 µM; 330,000 compounds, 1.5% hits; AID 463082, 2010;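 active = inhibition above the mean inhibition across the screen plus 3 SD, cut at about 25% in these data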;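 note: inhibitors block binding of the rhodamine activity-based probe so polarization drops; 0% = enzyme with DMSO and 100% = wells lacking pPAFAH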
DAGLB inh: DAGLB lipase inhibitors, primary screen, biochemical, fluorescence, HTS; AID 504411, 2011; inhibition, % at 5.17 µM; HEK293T DAGLB membrane lysate, EnzChek fluorogenic substrate; 340,000 compounds, 0.059% hits; in the data active = inhibition above about 34%;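 note: 0% = enzyme with vehicle and 100% = wells lacking enzyme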
PAFAH2 inh: PAFAH2 enzyme inhibitors, primary screen, biochemical, fluorescence polarization, human. inhibition, % at 3.39 µM. Platelet-activating factor acetylhydrolase 2, cytoplasmic (Homo sapiens), Q99487. 340,000 compounds, 0.99% hits. recombinant PAFAH2, FP-rhodamine activity probe. AID 492956, 2010;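 active = inhibition above the mean over all tested compounds plus 3 SD, cut at about 30% in these data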;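 note: inhibitors block probe labeling of enzyme so polarization drops; 0% = enzyme with DMSO and 100% = wells lacking PAFAH2 protein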
HTRA1 inhibitor: HTRA1 serine protease inhibitors, primary screen, biochemical, fluorescence polarization, HTS; AID 504803, 2011; recombinant HTRA1, FP-rhodamine activity-based probe; Q92743; 340,000 compounds, 0.5% hits; inhibition, % at 5.96 µM; in the data active = inhibition above about 36%;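 note: 0% = enzyme with DMSO and 100% = wells lacking enzyme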
Target sequence (Q92743 whole entry, looked up): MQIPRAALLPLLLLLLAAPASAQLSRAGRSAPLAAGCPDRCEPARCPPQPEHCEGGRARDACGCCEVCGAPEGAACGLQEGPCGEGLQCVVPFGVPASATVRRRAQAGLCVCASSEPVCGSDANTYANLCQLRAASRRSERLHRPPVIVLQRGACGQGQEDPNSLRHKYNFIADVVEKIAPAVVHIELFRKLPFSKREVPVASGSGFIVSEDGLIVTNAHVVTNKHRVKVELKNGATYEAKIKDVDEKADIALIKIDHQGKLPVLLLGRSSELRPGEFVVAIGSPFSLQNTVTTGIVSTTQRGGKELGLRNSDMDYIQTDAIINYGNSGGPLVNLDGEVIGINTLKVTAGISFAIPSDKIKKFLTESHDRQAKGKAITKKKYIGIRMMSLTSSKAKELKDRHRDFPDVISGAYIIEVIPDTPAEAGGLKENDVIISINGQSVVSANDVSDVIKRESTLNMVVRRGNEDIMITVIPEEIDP
PAFAH1B3 FP inh: PAFAH1B3 enzyme inhibitors, primary screen, biochemical, fluorescence polarization, human. Platelet-activating factor acetylhydrolase IB subunit alpha1 (Homo sapiens), Q15102. recombinant PAFAH1B3, FP-rhodamine probe. inhibition, % at 3.39 µM. 340,000 compounds, 0.28% hits;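 active = inhibition above the screen-wide average of all tested compounds plus 3 SD, cut at about 25% in these data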;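 note: 0% = enzyme with DMSO only and 100% = wells lacking PAFAH1B3 protein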
Target sequence (Q15102 whole entry, looked up): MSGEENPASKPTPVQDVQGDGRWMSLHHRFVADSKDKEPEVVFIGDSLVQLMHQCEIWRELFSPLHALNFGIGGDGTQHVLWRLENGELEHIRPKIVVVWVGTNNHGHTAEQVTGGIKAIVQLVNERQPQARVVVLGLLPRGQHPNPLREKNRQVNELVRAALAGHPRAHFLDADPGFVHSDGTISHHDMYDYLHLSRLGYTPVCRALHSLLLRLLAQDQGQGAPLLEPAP
PAFAH1B2 FP inh: PAFAH1B2 enzyme inhibitors, primary screen, biochemical, fluorescence polarization, human. Platelet-activating factor acetylhydrolase IB subunit alpha2 (Homo sapiens), P68402. recombinant PAFAH1B2, FP-rhodamine activity probe. inhibition, % at 3.39 µM. 340,000 compounds, 1.2% hits. AID 492953, 2010;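 active = inhibition above the mean of all tested compounds plus 3 SD, cut at about 24% in these data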;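 note: 0% = enzyme with DMSO and 100% = wells lacking PAFAH1B2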
PAFAH2 confirm: PAFAH2 enzyme inhibitors, confirmation, biochemical, fluorescence polarization, human; shares compounds with PAFAH2 inh; recombinant PAFAH2, FP-rhodamine activity probe; inhibition, % at 3.39 µM; 2,300 compounds, 65% hits;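 active = mean inhibition over three repeats above a set limit taken from the earlier primary screen, cut at about 30% in these data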;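 note: inhibitor blocks binding of rhodamine activity probe so polarization falls; 0% = enzyme with DMSO and 100% = wells lacking PAFAH2 protein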
Starred values were filed as active, the others as inactive; . = no result shown. Only some compounds are listed: those with a hit (about 2.8% of all), similar ones and a draw of the others.

SMILES | pPAFAH FP inh | DAGLB inh | PAFAH2 inh | HTRA1 inhibitor | PAFAH1B3 FP inh | PAFAH1B2 FP inh | PAFAH2 confirm
COc1cc(N)c(Cl)cc1C(=O)OCC(=O)N1CCCC1 | 3 | -1 | -4 | 7 | 2 | 2 | .
Cc1ccc2c(c1)cc(C(=O)N[C@@H](Cc1ccccc1)C(=O)O)n2C | . | -3 | -1 | 4 | 1 | 3 | .
O=C(c1cc(COc2cccc(C(F)(F)F)c2)on1)N1C[C@@H]2CCC[C@H]1C2 | 7 | -4 | -1 | -19 | 4 | -1 | .
O=C(OCC(=O)N1CCc2ccccc2C1)c1ccc(O)cc1 | 3 | -1 | 47* | 1 | 11 | 10 | 30*
CCc1cccc(CC)c1NC(=O)COC(=O)CC1c2ccccc2CCN1S(=O)(=O)c1ccccc1 (stereo not given) | 23 | 0 | 35* | -24 | 0 | 3 | 21
Cc1ccc(N=C2NC(=O)/C(=C/c3cccnc3)S2)cc1C | 5 | -5 | 32* | 3 | 0 | 4 | 23
COc1ccc(NC(=O)C2CC(=O)N(CCc3ccc(F)cc3)C2)c(OC)c1 (stereo not given) | 4 | 0 | -2 | 11 | 11 | 2 | .
CC(=O)Nc1ccc(C(=O)OCC(=O)Nc2c(F)cccc2F)cc1 | -2 | -1 | 50* | 0 | 7 | 4 | 38*
C=CCSC1=N/C(=C\c2cc(OCC)c(OC(C)=O)c([N+](=O)[O-])c2)C(=O)S1 | 10 | 31 | 60* | 28 | 8 | 15 | 65*
COC(=O)C(C)Sc1nc2ccsc2c(=O)n1Cc1ccccc1 (stereo not given) | 2 | -1 | 35* | -2 | 0 | 2 | 24
COC(=O)c1cccc(N/C=C(\[N+](=O)[O-])S(=O)(=O)c2ccccc2)c1 | 4 | 0 | -7 | -6 | 9 | 9 | .
COc1cc(/C=N/NC(=O)c2cc(-c3cccc(OC(C)C)c3)nc3ccccc23)ccc1O | 13 | -1 | -2 | -7 | 9 | 0 | .
CC(O)[C@H]1CNC(=O)C(=O)N1CC(C)(C)C (stereo not given in full) | 4 | 1 | 9 | 2 | 6 | -2 | .
COc1ccc(/C=C/C(=O)OCC(=O)Nc2cccc(S(=O)(=O)NC3=NCCCCC3)c2)cc1 | 3 | -2 | 68* | -11 | 9 | -2 | 50*
CCN(CC)c1ccc2c(c1)oc(=O)c1c(Cl)cc(=O)oc12 | 8 | -22 | 36* | 6 | 14 | 21 | 24
COC(=O)c1c(NC(=S)NNC(=O)c2ccc(Cl)s2)sc(C(=O)N(C)C)c1C | 10 | 10 | 50* | 0 | 5 | 3 | 41*
CCCn1nc(C(=O)OCC(=O)NC(C)c2ccccc2)c2ccccc2c1=O (stereo not given) | -2 | -7 | -2 | -1 | 6 | 4 | .
Clc1ccc(C2=C3CCCCn4c(-c5ccccc5)c[n+](c43)C2)cc1 | 12 | 4 | -11 | 19 | -5 | -1 | .
O=c1oc(-c2ccc([N+](=O)[O-])cc2)nc2ccccc12 | 4 | 3 | 74* | 1 | 3 | -5 | 82*
COc1ccc(/C=C/C(=O)OCC(=O)NCCCc2ccccc2)cc1OC | 11 | 0 | 52* | -2 | 4 | 1 | 40*
C/C(=N\NC(=O)c1ccc([N+](=O)[O-])cc1)c1c(O)cc(C)oc1=O | 6 | 2 | 2 | 7 | 3 | 1 | .
CN(C)S(=O)(=O)c1cccc(NC(=O)COC(=O)c2cccn2C)c1 | 6 | -2 | 36* | -2 | -1 | 5 | 22
COc1ccccc1NC(=O)CSc1nnc(Cc2cccs2)n1C | 1 | 1 | 66* | -2 | 5 | 3 | 1
Cc1ccc(C(=O)OCC(=O)Nc2ccc(F)c(Cl)c2)o1 | 7 | -4 | 85* | -1 | 3 | 1 | 75*
S=C(Nc1ccccc1)N1CCOCCOCCN(C(=S)Nc2ccccc2)CCOCCOCC1 | 5 | -4 | -2 | -6 | -4 | -4 | .
SMILES | pPAFAH FP inh | DAGLB inh | PAFAH2 inh | HTRA1 inhibitor | PAFAH1B3 FP inh | PAFAH1B2 FP inh | PAFAH2 confirm
COc1ccc(NC(=S)Nc2ccccc2)c(OC)c1 | -1 | -1 | 164* | 8 | 1 | 0 | -1
O=C(Cc1ccc(Br)cc1)OCC(=O)N1CCCCCC1 | 9 | -1 | 11 | 6 | 10 | 24 | .
O=C(NNC(=O)c1nn(-c2ccc(F)cc2)ccc1=O)c1ccccc1Cl | -2 | -2 | 6 | 12 | 10 | -1 | .
Cc1onc(-c2ccccc2)c1C(=O)/C=C/N(C)C | 2 | 2 | -1 | 1 | 6 | 5 | .
O=C(O/N=C1\CCS(=O)(=O)c2sccc21)c1ccc(F)cc1 | 2 | 1 | 52* | -2 | -2 | 3 | 55*
O=C(CC1C(=O)NCCN1CC(c1ccccc1)c1ccccc1)NC1CC1 (stereo not given) | 5 | 3 | -9 | -2 | 11 | 3 | .
Cc1ccc(C(=O)OCC(=O)NC2CCCCCC2)c(C)c1 | . | -3 | 86* | -8 | 4 | 2 | 78*
O=C(CSc1nnc(-c2ccccc2)o1)N1CCCCC1 | 0 | 2 | 2 | 4 | 0 | -1 | .
CCN(C(=O)Cn1cc(C(=O)C(=O)N2CCOCC2)c2ccccc21)c1ccccc1 | 1 | -1 | 1 | 5 | 22 | 4 | .
O=C(COC(=O)c1cc(Cl)ccc1[N+](=O)[O-])Nc1cccc2ccccc12 | 10 | -2 | 23 | -2 | 10 | 0 | .
O=C(COC(=O)/C=C/c1ccc2c(c1)OCO2)NCc1ccccc1 | -4 | -3 | 55* | 3 | 6 | 2 | 42*
Cc1cc(C(=O)OCC(=O)Nc2ccc(F)cc2)c(C)o1 | 7 | -3 | 79* | -9 | 6 | 1 | 78*
COc1ccc(/C=C/C(=O)OCC(=O)NC2CCCC2)cc1 | 8 | 0 | 83* | -5 | -1 | -3 | 86*
Cc1cc(=O)oc2c(CN3CCCCC3)c(O)c(Cl)cc12 | 6 | -1 | -1 | -2 | 3 | 2 | .
COc1ccc(C(=O)OCC(=O)NC23CC4CC(CC(C4)C2)C3)c(O)c1 | . | -8 | . | -29 | . | . | .
C/C=C/C(=O)OCC(=O)Nc1ccccc1Br | 3 | -1 | 33* | 2 | 20 | -4 | 20
NC(=O)COC(=O)c1ccccc1SCC(=O)NC1CCCCCC1 | 4 | -2 | 61* | 7 | 1 | -2 | 49*

Source: PubChem BioAssay (The Scripps Research Institute Molecular Screening Center)
